Where “and” joins values, the source holds several entries; their conditions need not be identical. Equal entries are not always repeated. Calls of active or inactive are those of the source. Rule as the data show it, unless noted: active = inhibition above about 80%; inactive = the rest.
Legend:
[1] = test system: Aerobactin synthetase IucA (Klebsiella pneumoniae); assay: IucA aerobactin synthetase inhibitors, biochemical, Tocris library, absorbance (AID 1345561; call rule not given here;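 also: 100% = enzyme without compound and 0% = no enzyme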); details: purified IucA enzyme assay, absorbance (OD) read-out; stronger effect = lower value;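 tested at 8 µM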
[2] = sensitizers of A549 cells to miR-34 induction, primary screen, imaging, A549 dox-inducible miR-34, nuclei and caspase counts (AID 1347080;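 active = compounds whose cell count with miR-34 switched on is under 0.7 times the count with it off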); details: A549 miR-34 inducible, Hoechst nuclei count, 48 h
[3] = viability rescue of complex I mutant cybrids, primary screen, cell-based, galactose medium, ATP luminescence (AID 1645843;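 active = z-score of at least 1.8 in each of two replicates, scored against plate mean and spread of sample wells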;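 also: positive z means more ATP and so rescue of galactose-driven cybrid death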); details: complex I mutant cybrid cells, 72 h, stronger effect = higher value
[4] = survival rescue of mitochondrial mutant cells in low glucose, primary screen, MELAS cybrids, Rieske KO mouse fibroblasts, CellTiter-Glo (AID 1508586;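 active = mean z-score across replicates of 1.96 or higher in either the MELAS or the Rieske mutant cell line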;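 also: z relative to plate mean and SD of compound and empty wells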)
[5] = LFS_MB_P medulloblastoma growth inhibition, cell-based, chromothripsis tumors, cisplatin or BGB combos (AID 1671449); details: LFS_MB_P medulloblastoma cells;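 also: cells exposed for 96 hours; 0% = vehicle DMSO and 100% = killing by high DMSO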
[6] = HDN33 neuroblastoma growth inhibition, cell-based, chromothripsis tumors, cisplatin or BGB combos (AID 1671450); details: HDN33 neuroblastoma cells, stronger effect = higher value;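 also: cells exposed to compound for four days; 0% = vehicle DMSO and 100% = cell killing by high DMSO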
[7] = ICB984 medulloblastoma cell growth inhibition, synergistic combos for chromothripsis tumors, cisplatin or BGB combos (AID 1671451; call rule not given here;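 also: cells exposed for 96 hours before readout; 0% = vehicle DMSO and 100% = killing by high DMSO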); details: ICB984 medulloblastoma cells, drug combinations, stronger effect = higher value
[8] = LFS_MB_1R medulloblastoma cell growth inhibition, synergistic combos for chromothripsis tumors, cisplatin or BGB combos (AID 1671452); details: LFS_MB_1R medulloblastoma cells, stronger effect = higher value;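 also: cells exposed for 96 hours before readout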
[9] = HTB85 osteosarcoma cell growth inhibition, synergistic combos for chromothripsis tumors, BGB or cisplatin IC20 combos (AID 1671453); details: HTB85 osteosarcoma cells, drug combinations, stronger effect = higher value;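 also: cells exposed for 96 hours before readout; 0% = vehicle DMSO and 100% = high DMSO killing control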
[10] = CRL2098 osteosarcoma cell growth inhibition, synergistic combos for chromothripsis tumors, BGB or cisplatin IC20 combos (AID 1671454); details: CRL2098 osteosarcoma cells, drug combinations, stronger effect = higher value;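 also: cells exposed for 96 h before readout; 0% = vehicle DMSO and 100% = killing by high DMSO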
[11] = HD-MB03 medulloblastoma cell growth inhibition, synergistic combos for chromothripsis tumors, BGB or cisplatin IC20 combos (AID 1671455; in the data active = inhibition above about 83%;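 also: 0% = vehicle DMSO and 100% = high DMSO as cytotoxic control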); details: HD-MB03 medulloblastoma cells, stronger effect = higher value
[12] = UWB1.289 ovarian carcinoma cell growth inhibition, synergistic combos for chromothripsis tumors, BGB or cisplatin combos (AID 1671456); details: UWB1.289 ovarian carcinoma cells, stronger effect = higher value;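 also: cells exposed to compound for four days; 0% = vehicle DMSO and 100% = killing by high DMSO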
[13] = LFS_MB_2R medulloblastoma cell growth inhibition, synergistic combos for chromothripsis tumors, cisplatin combos (AID 1671457); details: LFS_MB_2R medulloblastoma cells, stronger effect = higher value;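 also: cells exposed to compound for four days before readout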
[14] = MDA-MB-436 breast carcinoma cell growth inhibition, synergistic combos for chromothripsis tumors, BGB or cisplatin combos (AID 1671458; call rule not given here;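 also: cells exposed for 96 hours; 0% = vehicle DMSO and 100% = killing by high DMSO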); details: MDA-MB-436 breast carcinoma growth inhibition, drug combinations, stronger effect = higher value
[15] = UWB1.289_BRCA1 ovarian cancer growth, cell-based, BGB or cisplatin combinations (AID 1671459); details: UWB1.289 BRCA1 ovarian carcinoma, drug combinations, stronger effect = higher value
[16] = human astrocyte viability loss, single and combined drugs, cytotoxicity control for chromothriptic childhood tumor combination screen, cell-based, BGB or cisplatin IC20 combos (AID 1671460); details: Human astrocytes, drug combinations, stronger effect = higher value;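 also: cells exposed to compounds for 96 hours before viability readout; 0% = vehicle and 100% = killing control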
[17] = growth inhibition of BT084 medulloblastoma cells, cell-based, ICGC_MB145, cisplatin and BGB IC40 combos (AID 1671461); details: drug combinations, stronger effect = higher value;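 also: cells exposed to drugs for 96 hours; 0% = vehicle DMSO and 100% = high DMSO full killing control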
[18] = growth inhibition of RCMB18 medulloblastoma cells, cell-based, cisplatin and BGB IC40 combos (AID 1671462); details: stronger effect = higher value;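 also: cells exposed to compound for four days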
[19] = growth inhibition of CRL1545 osteosarcoma cells, cell-based, cisplatin and BGB IC20 combos (AID 1671464); details: stronger effect = higher value;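 also: cells exposed to compound for 96 hours before readout; 0% = vehicle DMSO and 100% = high DMSO killing control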
[20] = stronger effect = lower value, cell number ratio, induced over uninduced
[21] = measured here: relative caspase fold change +Dox/-Dox
[22] = measured here: total cells with miR-34 induction, stronger effect = lower value
[23] = measured here: total cells without miR-34 induction
[24] = measured here: combination with BGB IC40, at 0.05 µM
[25] = measured here: with BGB IC20 combination, at 0.5 µM
[26] = measured here: with cisplatin IC20 combination, at 0.5 µM
[27] = measured here: combination with cisplatin, at 0.5 µM
[28] = measured here: combination with cisplatin, at 5 µM

**Q.** Which remaining activity [1] does the source give for `CCC(=O)OCN1C(=O)C=CC1=O` here?
**A.** 92.2% (inactive)

**Q.** And the fold change [2, 20]?
**A.** 0.956 (inactive)

**Q.** And the fold change [2, 21]?
**A.** 1.17

**Q.** What about the cell count [2, 22] of the same compound?
**A.** 9240

**Q.** What about the cell count [2, 23] of the same compound?
**A.** 9660

**Q.** And the z-score [3]?
**A.** -0.205 (inactive)

**Q.** Which remaining activity [1] does the source give for `O=C(COc1cccc2c(=O)[nH]ccc12)c1ccccc1` here?
**A.** 129% (inactive)

**Q.** What about the fold change [2, 20] of the same compound?
**A.** 0.93 (inactive) and 0.917 (inactive)

**Q.** What about the fold change [2, 21] of the same compound?
**A.** 0.39 and 1.29

**Q.** And the cell count [2, 22]?
**A.** 8870 and 8400

**Q.** And the cell count [2, 23]?
**A.** 9530 and 9170

**Q.** And the z-score ([4]; MELAS cybrid survival, CellTiter-Glo 48 h, stronger effect = higher value)?
**A.** -0.468 (inactive)

**Q.** And the z-score ([4]; Rieske KO mouse fibroblast survival, CellTiter-Glo 72 h)?
**A.** 0.438

**Q.** What about the z-score [3] of the same compound?
**A.** -0.28 (inactive)

**Q.** And the inhibition ([5]; at 0.5 µM, stronger effect = higher value)?
**A.** -16.5% (inactive)

**Q.** What about the inhibition ([5]; measured here: combination with BGB IC20, at 0.005 µM) of the same compound?
**A.** -16.8%

**Q.** What about the inhibition ([5]; measured here: combination with BGB IC40, at 0.005 µM) of the same compound?
**A.** -36.3%

**Q.** And the inhibition [5, 24]?
**A.** -53.7%

**Q.** What about the inhibition ([5]; measured here: combination with cisplatin, at 0.5 µM, stronger effect = higher value) of the same compound?
**A.** -36.1%

**Q.** What about the inhibition ([5]; measured here: combination with cisplatin, at 5 µM, stronger effect = higher value) of the same compound?
**A.** -39.6%

**Q.** And the inhibition ([6]; BGB combo, at 5 µM)?
**A.** -30.5%

**Q.** What about the inhibition ([6]; at 0.5 µM) of the same compound?
**A.** -19.3% (inactive)

**Q.** What about the inhibition ([6]; cisplatin combo, at 5 µM) of the same compound?
**A.** 0.128%

**Q.** What about the inhibition [6, 25] of the same compound?
**A.** -14.4%

**Q.** And the inhibition [6, 26]?
**A.** -33.6%

**Q.** What about the inhibition ([6]; single agent, at 5 µM) of the same compound?
**A.** 5.27%

**Q.** And the inhibition ([7]; BGB IC20 combo, at 0.005 µM)?
**A.** -2.15%

**Q.** And the inhibition ([7]; BGB IC40 combo, at 0.005 µM)?
**A.** -17.7%

**Q.** And the inhibition ([7]; BGB IC40 combo, at 0.05 µM)?
**A.** -10.1%

**Q.** What about the inhibition ([7]; at 0.5 µM) of the same compound?
**A.** -21.4% (inactive)

**Q.** What about the inhibition ([7]; cisplatin combo, at 0.05 µM) of the same compound?
**A.** -14.1%

**Q.** What about the inhibition ([7]; cisplatin combo, at 0.5 µM) of the same compound?
**A.** -12.6%

**Q.** What about the inhibition ([7]; cisplatin combo, at 5 µM) of the same compound?
**A.** -29.1%

**Q.** What about the inhibition ([7]; measured here: 5 uM single agent, at 5 µM) of the same compound?
**A.** -6.87%

**Q.** What about the inhibition ([8]; at 0.5 µM) of the same compound?
**A.** -3.67% (inactive)

**Q.** What about the inhibition [8, 24] of the same compound?
**A.** 3.04%

**Q.** And the inhibition [8, 27]?
**A.** 4.91%

**Q.** And the inhibition [8, 28]?
**A.** -55.9%

**Q.** What about the inhibition ([9]; at 0.5 µM) of the same compound?
**A.** -2.5% (inactive)

**Q.** What about the inhibition ([9]; measured here: with BGB IC20, at 0.5 µM) of the same compound?
**A.** -2.96%

**Q.** And the inhibition ([9]; measured here: with BGB IC20, at 5 µM)?
**A.** -14.8%

**Q.** And the inhibition ([9]; measured here: with cisplatin IC20, at 0.5 µM)?
**A.** -15.8%

**Q.** What about the inhibition ([9]; measured here: with cisplatin IC20, at 5 µM) of the same compound?
**A.** -9.52%

**Q.** And the inhibition ([9]; single agent, at 5 µM)?
**A.** -11.8%

**Q.** What about the inhibition ([10]; at 0.5 µM) of the same compound?
**A.** -77.2% (inactive)

**Q.** What about the inhibition ([10]; measured here: combination with BGB at IC20, at 0.5 µM) of the same compound?
**A.** -43.7%

**Q.** What about the inhibition ([10]; measured here: combination with cisplatin at IC20, at 0.5 µM) of the same compound?
**A.** -122%

**Q.** What about the inhibition ([11]; at 0.5 µM) of the same compound?
**A.** -12.7% (inactive)

**Q.** What about the inhibition ([11]; measured here: combo with BGB at IC20, at 0.5 µM) of the same compound?
**A.** -9.35%

**Q.** And the inhibition ([11]; measured here: combo with cisplatin at IC20, at 0.5 µM)?
**A.** -24.1%

**Q.** What about the inhibition ([12]; at 0.5 µM) of the same compound?
**A.** -8.68% (inactive)

**Q.** What about the inhibition ([12]; measured here: inhibition with BGB combination, at 0.05 µM) of the same compound?
**A.** -22.4%

**Q.** And the inhibition ([12]; measured here: inhibition with cisplatin combination, at 0.05 µM)?
**A.** -23.8%

**Q.** And the inhibition ([13]; at 0.5 µM)?
**A.** -15.2% (inactive)

**Q.** What about the inhibition [13, 27] of the same compound?
**A.** -23.3%

**Q.** What about the inhibition [13, 28] of the same compound?
**A.** -11.3%

**Q.** And the inhibition ([14]; at 0.5 µM)?
**A.** -8.48% (inactive)

**Q.** And the inhibition ([14]; measured here: BGB combination, at 0.5 µM)?
**A.** -12.1%

**Q.** And the inhibition ([14]; measured here: BGB combination, at 5 µM)?
**A.** -20.7%

**Q.** What about the inhibition ([14]; measured here: cisplatin combination, at 0.5 µM) of the same compound?
**A.** -11.8%

**Q.** And the inhibition ([14]; measured here: cisplatin combination, at 5 µM)?
**A.** -15.5%

**Q.** What about the inhibition ([15]; BGB combination, concentration series, at 5 µM) of the same compound?
**A.** 17.1%

**Q.** What about the inhibition ([15]; at 0.5 µM) of the same compound?
**A.** -4.72% (inactive)

**Q.** What about the inhibition ([15]; cisplatin combination, concentration series, at 5 µM) of the same compound?
**A.** -1.24%

**Q.** What about the inhibition ([16]; at 0.5 µM) of the same compound?
**A.** 18.8% (inactive)

**Q.** What about the inhibition ([16]; measured here: combo with BGB IC20, at 0.5 µM) of the same compound?
**A.** 3.19%

**Q.** And the inhibition ([16]; measured here: combo with cisplatin IC20, at 0.5 µM)?
**A.** 27.2%

**Q.** And the inhibition ([17]; at 0.5 µM)?
**A.** -16.5% (inactive)

**Q.** And the inhibition ([17]; cisplatin combination, at 0.5 µM)?
**A.** -34.9%

**Q.** What about the inhibition ([17]; cisplatin combination, at 5 µM) of the same compound?
**A.** -2.7%

**Q.** And the inhibition ([17]; measured here: BGB IC40 combination 0.05 uM, at 0.05 µM)?
**A.** -29.5%

**Q.** And the inhibition ([17]; single agent, at 5 µM)?
**A.** 2.36%

**Q.** And the inhibition ([18]; at 0.5 µM)?
**A.** -1.53% (inactive)

**Q.** What about the inhibition ([18]; cisplatin combo, at 5 µM) of the same compound?
**A.** -22.8%

**Q.** And the inhibition ([18]; measured here: BGB IC40 combination, at 0.05 µM)?
**A.** -14.7%

**Q.** And the inhibition [18, 27]?
**A.** -4%

**Q.** And the inhibition ([18]; single agent, at 5 µM)?
**A.** -18.5%

**Q.** And the inhibition ([19]; at 0.5 µM)?
**A.** -12.7% (inactive)

**Q.** And the inhibition [19, 25]?
**A.** -33.3%

**Q.** What about the inhibition [19, 26] of the same compound?
**A.** -4%

**Q.** What about the inhibition ([19]; single agent, at 0.05 µM) of the same compound?
**A.** 2.29%

**Q.** What about the inhibition ([19]; single agent, at 5 µM) of the same compound?
**A.** -29.9%

— PubChem BioAssay
